According to PubChem BioAssay AID1906 (The Scripps Research Institute Molecular Screening Center, 2009):
About 1,500 (0.5%) of roughly 300,000 compounds were called active.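 How the source made its calls: active means inhibition above the mean of all tested compounds plus 3 SD, set per screening campaign (cut at about 17% in these data); inactive means the rest.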 The full list was thinned out, with actives kept by preference.

The compounds below were run on cathepsin L1 (Fasciola hepatica) (assay: Fasciola hepatica cathepsin L1 inhibitors, primary screen, counter-screen for PFM18AAP inhibitor project, biochemical, QFRET, fluorogenic peptide substrate (AID 1906;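 further: 0% = plate median of test compound wells and 100% = 1 µM Z-Phe-Ala-diazomethylketone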)). Details: recombinant F. hepatica cathepsin L1, Z-Leu-Arg-MCA fluorescence; at 5.96 µM; hits give high values.

SMILES	inhibition
COc1cccc(NC(=O)CN(C)CC(=O)Nc2ccc3c(c2)CCC3)c1	0.04% (inactive)
O=C(Cc1ccccc1)n1nc(-c2ccccc2)nc1NCc1ccco1	51.2% (active)
Cc1cc(C(F)F)nn1CC(=O)NC1CCCCCC1	-2.79% (inactive)
CCOc1cc(N2CCOCC2)c(OCC)cc1NC(=O)COc1cccc(Cl)c1	30.1% (active)
Cc1ccc(N(NC(=O)C(C)(C)O)C(=O)c2ccccc2)cc1C	1.52% (inactive)
CCc1ccccc1NC(=O)CSc1nnc(-c2ccncc2)o1	-3.59% (inactive)
O=C(NNc1ccccn1)c1ccc(Cl)nc1	1.75% (inactive)
COc1ccccc1C(CNC(=O)c1cccc(NS(=O)(=O)c2ccc(Br)cc2)c1)N(C)C (centres undefined)	4.17% (inactive)
C#CCOCCOCCOCCNc1nc(N2CCN(C(=O)[C@H](CCCCN)n3cc([C@@H](N)C(C)CC)nn3)CC2)nc(N2CCN(C(=O)[C@H](Cc3ccc(O)cc3)n3cc([C@@H](N)C(C)CC)nn3)CC2)n1 (some centres undefined)	5.02% (inactive)
COC(=O)C1(CCSC)NC(c2ccc(OC)cc2OC)C2C(=O)N(c3cccc(C(C)=O)c3)C(=O)C21 (centres undefined)	-14.2% (inactive)
Cc1ccc(Cl)c(NC(=O)CN2CCN(C=O)CC2)c1	-5.16% (inactive)
COc1cc(C(=O)N2CCN(C3CCC(C)CC3)CC2)cc(OC)c1OC (centres undefined)	1.26% (inactive)
CC(=O)c1cccc(NC(=O)C2CCCN(S(=O)(=O)c3cccc4nonc34)C2)c1 (centres undefined)	4.35% (inactive)
CCOC(=O)c1cc2cc3ccccc3cc2oc1=O	0.07% (inactive)
COc1cccc2sc(N(CCCN(C)C)C(=O)C(c3ccccc3)c3ccccc3)nc12	1.13% (inactive)
CC(=O)N(CCCN(C)C)c1nc2ccc(C)cc2s1	2.99% (inactive)
Cc1ccc(NC(=S)N(CCCN2CCC(C)CC2)Cc2ccco2)cc1	-0.39% (inactive)
O=C(Cc1c(Cl)cccc1Cl)NC1CC1	4.27% (inactive)
Cc1cc(NC(=O)CCC(=O)N(c2cccc(F)c2)C(C(=O)NC2CCCC2)c2ccncc2)no1 (centres undefined)	-0.94% (inactive)
C/C(=N\NC(N)=S)c1ccncc1	3.21% (inactive)
CC(C)Nc1nc(N(c2ccccc2)c2ccccc2)nc(-n2ccnc2)n1	-0.83% (inactive)
CCOc1cc(C)ccc1OCc1nnc(SCC(=O)Nc2cccc(C(=O)O)c2)n1-c1ccccc1	-6.39% (inactive)
O=C(NCc1ccccc1Cl)C1CCCN1S(=O)(=O)c1ccc(F)cc1 (centres undefined)	-1.27% (inactive)

SMILES	inhibition
C/C(CCC(=O)OC[C@H]1O[C@H](C#Cc2ccccc2)C=C[C@@H]1Oc1ccc(C)cc1)=N\OC[C@@H](O)[C@H]1O[C@@H]2OC(C)(C)O[C@@H]2[C@H]1O	-0.48% (inactive)
Nc1c(N(CCO)C(=O)C2CCCCC2)c(=O)[nH]c(=O)n1Cc1ccccc1	23.6% (active)
Cc1ccc(CNC(=O)Cn2cnc(S(=O)(=O)N3CCCCC3)c2)o1	17.4% (active)
Cc1ccc(NC(=S)N(Cc2ccco2)C(C)c2cccs2)cc1 (centres undefined)	22.4% (active)
COc1ccc(F)cc1S(=O)(=O)NCC(c1ccc2c(c1)OCO2)N1CCN(C)CC1 (centres undefined)	4.62% (inactive)
COC1=C(N2CCOCC2)C(=O)c2ccccc2C1=O	21.1% (active)
O=C(Nc1cccc2c1CCCC2)c1ccc(F)cc1	-0.12% (inactive)
NC(=O)c1ccsc1NC(=O)COC(=O)Cc1n[nH]c(=O)c2ccccc12	2.85% (inactive)
Cc1ccc(NC(=O)CSc2nnc(COc3ccccc3C)o2)cc1	2.58% (inactive)
COc1ccc(N2CCN(C(C)=C3C(=O)c4ccccc4C3=O)CC2)cc1	0.37% (inactive)
COc1ccc(CNC(=O)C(Cc2ccccc2)n2cccc2)cc1 (centres undefined)	2.08% (inactive)
O=C(Nc1nnc(SCc2c(Cl)cccc2Cl)s1)C1CCCO1 (centres undefined)	4.51% (inactive)
Cc1cccc(NC(=O)CCN2CC(C)CC(C)C2)c1 (centres undefined)	-3.49% (inactive)
CCC1Oc2ccccc2N(CC(=O)NCCCN2CCN(CC)CC2)C1=O (centres undefined)	1.49% (inactive)
Cc1ccc(C)c(Cn2nnc3c(=O)[nH]c(C(=O)Nc4ccc(F)cc4)nc32)c1	0.39% (inactive)
Cc1cc(C)c(C#N)c(SCc2ccccc2C(=O)O)n1	-2.52% (inactive)
CCOc1cc(C2/C(=C(/O)c3ccc(S(=O)(=O)N4CCCCC4)cc3)C(=O)C(=O)N2CCOC)ccc1O (centres undefined)	2.14% (inactive)
CCN(CC)C(=O)CSc1nc2ccccc2o1	-2.89% (inactive)
COc1ccc(/C=C/CN2CCN(Cc3ccc(C)cc3)C(CCO)C2)cc1 (centres undefined)	7.06% (inactive)
c1csc(CN2CCN(Cc3cccs3)C2c2cccs2)c1	17% (active)
Cc1cc2cc3c(N)[nH]nc3nc2cc1C	0.69% (inactive)
O=C(OCN1C(=O)c2ccccc2C1=O)/C(=C\c1ccco1)NC(=O)c1ccccc1	83.3% (active)
O=C(COc1ccccc1)Nc1cc2c3c(c1)CC(=O)N3CCC2	-2.44% (inactive)

SMILES	inhibition
COc1ccccc1CCNC(=O)C(=O)NCCC1CCCCN1S(=O)(=O)c1cccs1 (centres undefined)	17.3% (active)
CCOC(=O)/C(=N\Nc1ccccc1Cl)N(C)C1CCS(=O)(=O)C1 (centres undefined)	-2.25% (inactive)
CCOC(=O)C(C)n1cnc2scc(-c3ccc(C)c(C)c3)c2c1=O (centres undefined)	3.75% (inactive)
COC(C[C@@H]1O[C@@H]1C(=O)[C@H](C)OCc1ccccc1)OC	28.4% (active)
Cc1ccc(/C=C/C(=O)Nc2ccc([N+](=O)[O-])c(NC(=O)/C=C/c3ccc(C)o3)c2)o1	7.56% (inactive)
COc1ccc(NC(=O)NCCN2CCN(c3ccc(C)cc3)CC2)c(Cl)c1	2.74% (inactive)
CC1(C)NC(=O)N(CCCCSc2ccc(Cl)cc2)C1=O	3.34% (inactive)
COC(=O)C1=C(NC(=O)C(C)(C)C)CCS1	-1.55% (inactive)
COC(=O)C(C)N(C#N)c1nc(C)nc(C)n1 (centres undefined)	1.79% (inactive)
COc1ccc(NC(=O)CN2C(=O)COc3ccc(S(=O)(=O)N4CCOCC4)cc32)cc1	-1.53% (inactive)
CCN(CC(=O)Nc1ccc(NC(C)=O)cc1)C(=O)C1CC(=O)N(Cc2ccc(C)cc2)C1 (centres undefined)	6.92% (inactive)
CC(C)Cc1nnc(NC(=O)CCC(=O)Nc2ccc3cn[nH]c3c2)s1	-6.53% (inactive)
C[C@@H](O)c1nc2ccccc2n1N	-3.93% (inactive)
CCOC(=O)c1c(NC(=O)CCl)sc(C(=O)N(CC)CC)c1C	41.2% (active)
CCOc1cc(/C=C/c2nc3ccccc3c(=O)[nH]2)cc(Br)c1OC	4.32% (inactive)
Cc1ccc(-c2nnc(C)c(N3CC(C)OC(C)C3)n2)cc1 (centres undefined)	1.07% (inactive)
COC(C(=O)Nc1ccc(S(=O)(=O)Nc2ccc(C)c(C)c2)cc1)c1ccccc1 (centres undefined)	1.68% (inactive)
CC(OC(=O)CNC(=O)c1cccc(F)c1)C(=O)NC1CCCCC1C (centres undefined)	46.5% (active)
CCc1ccccc1NC(=O)CSc1nnc([C@@H](NC(=O)OC(C)(C)C)C(C)C)o1	25.9% (active)
O=C(CSC1CC(=O)N(CCc2ccccc2)C1=O)Nc1ccc(Cl)cc1 (centres undefined)	-0.89% (inactive)
Cc1cc(C(=O)OC(C)C(=O)NC2CCCCC2C)c(C)o1 (centres undefined)	1.05% (inactive)
O=C(CN1CCN(S(=O)(=O)c2ccc(Cl)s2)CC1)NCc1ccc(Cl)cc1	-3.91% (inactive)
CC1CCC(C(C)C)C(=O)/C1=C\c1ccc(NC(=O)CCC(=O)O)cc1 (centres undefined)	2% (inactive)

SMILES	inhibition
O=c1[nH]c(SCc2cccc(F)c2)nc2ccccc12	-0.09% (inactive)
CC1(C)CC(=O)C/C(=N\NC(=O)c2cccs2)C1	-1.64% (inactive)
O=C1CSC(=S)N1c1ccc(O)cc1	2.41% (inactive)
COc1ccc(-n2nc(C(=O)NCC(=O)N3CCN(c4ccccc4OC)CC3)c3ccccc3c2=O)c(OC)c1	0.09% (inactive)
O=C(O)CSCC(=O)Nc1cccc(C(F)(F)F)c1	16.9% (active)
O=C1OC(NC(=O)c2ccccc2)C(N2CCOCC2)=C1Cl (centres undefined)	5.28% (inactive)
COc1ccc(OC)c(NC(=O)c2cccc(S(=O)(=O)N3CCN(C(C)=O)CC3)c2)c1	-1.16% (inactive)
C=CCn1c(SCc2csc(C)n2)nc2scc(-c3ccc(C)o3)c2c1=O	1.45% (inactive)
Cc1ccc(C(C)C)c(OCCSc2nc3ccccc3n2CC(=O)O)c1	2.31% (inactive)
CCc1cccc(NC(=O)CCC(=O)O)c1	-3% (inactive)
Cc1ccc(C2C(C#N)C(C#N)N3CCCN23)cc1 (centres undefined)	1.37% (inactive)
Cc1c(C(=O)OC(C)C)sc(NC(=O)c2cccnc2)c1C#N	2.51% (inactive)
COCCCN(C(=O)Cn1ncc2c(=O)oc3ccc(C)cc3c21)C(C)c1ccncc1 (centres undefined)	3.63% (inactive)
COC(=O)Cn1cnc2scc(-c3ccc(C)c(C)c3)c2c1=O	24.9% (active)
NC(=O)COc1ccccc1C(=O)NC12CC3CC(CC(C3)C1)C2	-1.07% (inactive)
Cc1ccc(O/C=C2\OC(=O)c3ccccc32)cc1	2.38% (inactive)
CCOC(=O)C(C)n1nc(-c2ccccc2)c2ccccc2c1=O (centres undefined)	3.78% (inactive)
CC(=O)N(C1=C(Cl)C(=O)c2ccccc2C1=O)c1ccc(C(=O)O)cc1	41.1% (active)
Cc1ccc(C(=O)COC(=O)CCN2C(=O)C3C4CCC(C4)C3C2=O)cc1C (centres undefined)	8.56% (inactive)
CCn1cc(C(=O)N2CCN(C3CCCCC3)CC2)c2cc(OC)c(OC)cc2c1=O	20.3% (active)
